Reference: PubChem BioAssay AID1159580 (chemical genetic matrix, 2015)
Among all 5,500 compounds or so, about 2,000 (36%) were called active. Not shown: some 18% with an inconclusive outcome. No stated cut-off is given here; in the data, active means normalized growth mostly below about 0.91 (no sharp cut-off); inconclusive means no clear call, values can overlap the other calls; inactive means mostly above about 0.92. The list shows a part of the results.

Assay: chemical genetic growth profiling, strain panel (AID 1159580);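 further: tested at 20 µM; growth read once vehicle control cultures reached saturation at 30 °C; 1 = growth at the plate median or of vehicle wells; lower values mean less growth of the strain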
Settings: growth OD

Measured: normalized growth

NCCCN
inactive: S. cerevisiae deletion strains, locus YJR066W, strain TOR1, active compounds read low 0.933 | S. cerevisiae deletion strains, locus YKL009W, strain mrt4, active compounds read low 1.02 | S. cerevisiae deletion strains, locus YKL068W, active compounds read low 0.985 | S. cerevisiae deletion strains, locus YKL085W, strain MDH1 (second series), active compounds read low 0.984 | S. cerevisiae deletion strains, locus YKL085W, strain MDH1, active compounds read low 0.984 | S. cerevisiae deletion strains, locus YKL160W, strain elf1, active compounds read low 1.02 | S. cerevisiae deletion strains, locus YKL190W, strain CNB1, active compounds read low 0.999 | S. cerevisiae deletion strains, locus YKR001C, strain vps1, active compounds read low 1.01 | S. cerevisiae deletion strains, locus YKR026C, strain gcn3, active compounds read low 0.986 | S. cerevisiae deletion strains, locus YKR091W, strain srl3, active compounds read low 0.998 | S. cerevisiae deletion strains, locus YLL001W, strain dnm1, active compounds read low 1 | S. cerevisiae deletion strains, locus YLL026W, active compounds read low 0.988 | S. cerevisiae deletion strains, locus YLL041C, strain sdh2, active compounds read low 0.987 | S. cerevisiae deletion strains, locus YLR027C, strain aat2, active compounds read low 1 | S. cerevisiae deletion strains, locus YLR039C, strain RIC1, active compounds read low 1.09 | S. cerevisiae deletion strains, locus YLR058C, strain SHM2, active compounds read low 1 | S. cerevisiae deletion strains, locus YLR102C, strain apc9, active compounds read low 0.988 | S. cerevisiae deletion strains, locus YLR113W, strain HOG1, active compounds read low 1.05 | S. cerevisiae deletion strains, locus YLR221C, strain rsa3, active compounds read low 0.959 | S. cerevisiae deletion strains, locus YLR258W, strain gsy2, active compounds read low 0.992 | S. cerevisiae deletion strains, locus YLR262C, strain YPT6 (second series), active compounds read low 1.02 | S. cerevisiae deletion strains, locus YLR262C, strain YPT6, active compounds read low 1.14 | S. cerevisiae deletion strains, locus YLR268W, strain sec22, active compounds read low 0.979 | S. cerevisiae deletion strains, locus YLR320W, strain mms22, active compounds read low 0.983 | S. cerevisiae deletion strains, locus YLR330W, strain CHS5, active compounds read low 0.993 | S. cerevisiae deletion strains, locus YLR342W, strain FKS1 (second series), active compounds read low 1.02 | S. cerevisiae deletion strains, locus YLR342W, strain FKS1, active compounds read low 0.994 | S. cerevisiae deletion strains, locus YLR357W, strain rsc2, active compounds read low 0.978 | S. cerevisiae deletion strains, locus YLR370C, strain arc18, active compounds read low 0.967 | S. cerevisiae deletion strains, locus YLR371W, strain rom2, active compounds read low 0.961 | S. cerevisiae deletion strains, locus YLR384C, strain iki3, active compounds read low 0.993 | S. cerevisiae deletion strains, locus YLR418C, strain cdc73, active compounds read low 1.03 | S. cerevisiae deletion strains, locus YML016C, strain PPZ1, active compounds read low 0.994 | S. cerevisiae deletion strains, locus YML032C, strain rad52, active compounds read low 1.02 | S. cerevisiae deletion strains, locus YML120C, strain ndi1, active compounds read low 0.992 | S. cerevisiae deletion strains, locus YML124C, strain tub3, active compounds read low 0.99 | S. cerevisiae deletion strains, locus YMR058W, strain fet3, active compounds read low 0.994 | S. cerevisiae deletion strains, locus YMR078C, strain ctf18, active compounds read low 0.972 | S. cerevisiae deletion strains, locus YMR125W, strain sto1, active compounds read low 0.97 | S. cerevisiae deletion strains, locus YMR129W, active compounds read low 0.991 | S. cerevisiae deletion strains, locus YMR205C, strain PFK2, active compounds read low 1.02 | S. cerevisiae deletion strains, locus YMR223W, strain ubp8, active compounds read low 1.01 | S. cerevisiae deletion strains, locus YMR231W, strain pep5, active compounds read low 0.946 | S. cerevisiae deletion strains, locus YMR307W, strain GAS1, active compounds read low 1.1 | S. cerevisiae deletion strains, locus YNL067W, strain RPL9B, active compounds read low 1.01 | S. cerevisiae deletion strains, locus YNL071W, strain lat1, active compounds read low 0.985 | S. cerevisiae deletion strains, locus YNL183C, strain NPR1, active compounds read low 0.969 | S. cerevisiae deletion strains, locus YNL209W, strain ssb2, active compounds read low 0.993 | S. cerevisiae deletion strains, locus YNL233W, strain BNI4, active compounds read low 1.01 | S. cerevisiae deletion strains, locus YNL248C, strain rpa49, active compounds read low 0.993 | S. cerevisiae deletion strains, locus YNL250W, strain rad50, active compounds read low 0.979 | S. cerevisiae deletion strains, locus YNL271C, strain bni1, active compounds read low 0.99 | S. cerevisiae deletion strains, locus YNL298W, strain CLA4, active compounds read low 1.01 | S. cerevisiae deletion strains, locus YNL307C, strain MCK1, active compounds read low 0.985 | S. cerevisiae deletion strains, locus YNL322C, strain KRE1 (second series), active compounds read low 0.962 | S. cerevisiae deletion strains, locus YNL322C, strain KRE1, active compounds read low 0.996 | S. cerevisiae deletion strains, locus YNR049C, strain mso1, active compounds read low 0.988 | S. cerevisiae deletion strains, locus YNR052C, strain pop2, active compounds read low 0.992 | S. cerevisiae deletion strains, locus YOL006C, strain TOP1, active compounds read low 1.08 | S. cerevisiae deletion strains, locus YOL012C, strain htz1 0.761 | S. cerevisiae deletion strains, locus YOL147C, strain pex11, active compounds read low 0.997 | S. cerevisiae deletion strains, locus YOR001W, strain rrp6, active compounds read low 0.951 | S. cerevisiae deletion strains, locus YOR061W, strain CKA2, active compounds read low 0.997 | S. cerevisiae deletion strains, locus YOR069W, strain VPS5, active compounds read low 0.993 | S. cerevisiae deletion strains, locus YOR070C, strain gyp1, active compounds read low 0.999 | S. cerevisiae deletion strains, locus YOR080W, strain dia2, active compounds read low 0.97 | S. cerevisiae deletion strains, locus YOR083W, strain WHI5, active compounds read low 1.02 | S. cerevisiae deletion strains, locus YOR106W, strain vam3, active compounds read low 0.995 | S. cerevisiae deletion strains, locus YOR136W, strain idh2, active compounds read low 0.974 | S. cerevisiae deletion strains, locus YOR144C, strain elg1, active compounds read low 0.993 | S. cerevisiae deletion strains, locus YOR184W, strain ser1, active compounds read low 1.01 | S. cerevisiae deletion strains, locus YOR231W, strain MKK1, active compounds read low 0.987 | S. cerevisiae deletion strains, locus YOR265W, strain rbl2, active compounds read low 0.99 | S. cerevisiae deletion strains, locus YOR270C, strain vph1, active compounds read low 0.974 | S. cerevisiae deletion strains, locus YOR290C, strain snf2, active compounds read low 0.991 | S. cerevisiae deletion strains, locus YOR316C, strain cot1, active compounds read low 0.987 | S. cerevisiae deletion strains, locus YPL051W, strain arl3, active compounds read low 0.984 | S. cerevisiae deletion strains, locus YPL078C, strain atp4, active compounds read low 1 | S. cerevisiae deletion strains, locus YPL106C, strain sse1, active compounds read low 0.996 | S. cerevisiae deletion strains, locus YPL240C, strain hsp82, active compounds read low 0.986 | S. cerevisiae deletion strains, locus YPL241C, strain CIN2, active compounds read low 1 | S. cerevisiae deletion strains, locus YPL256C, strain CLN2, active compounds read low 0.988 | S. cerevisiae deletion strains, locus YPR119W, strain clb2, active compounds read low 0.986 | S. cerevisiae deletion strains, locus YPR141C, strain kar3, active compounds read low 0.985 | S. cerevisiae deletion strains, locus YPR163C, strain tif3, active compounds read low 0.986 | S. cerevisiae deletion strains, locus YPR167C, strain met16, active compounds read low 0.999 | S. cerevisiae deletion strains, strain wtn01, active compounds read low 0.96 | S. cerevisiae strains, strain wild type, active compounds read low 1
